# Laboratory results reported in ChEMBL document CHEMBL3433997, “St. Jude Leishmania screening dataset” (2016).
# Biological target: Solute carrier family 2, facilitated glucose transporter member 1 (Homo sapiens) (UniProt P11166)
# Assay: ST_JUDE_LEISH: Cytotoxicity at 2uM final concentration against transgenic Leishmania Mexicana promastigotes LmGLUT1 that are glucose transport deficient and complemented with the human glucose transporter GLUT1. Activity is measured by DNA content using SYBR green in vitro
# Type: functional
# Solute carrier family 2, facilitated glucose transporter member 1 (Homo sapiens), sequence (P11166 whole entry): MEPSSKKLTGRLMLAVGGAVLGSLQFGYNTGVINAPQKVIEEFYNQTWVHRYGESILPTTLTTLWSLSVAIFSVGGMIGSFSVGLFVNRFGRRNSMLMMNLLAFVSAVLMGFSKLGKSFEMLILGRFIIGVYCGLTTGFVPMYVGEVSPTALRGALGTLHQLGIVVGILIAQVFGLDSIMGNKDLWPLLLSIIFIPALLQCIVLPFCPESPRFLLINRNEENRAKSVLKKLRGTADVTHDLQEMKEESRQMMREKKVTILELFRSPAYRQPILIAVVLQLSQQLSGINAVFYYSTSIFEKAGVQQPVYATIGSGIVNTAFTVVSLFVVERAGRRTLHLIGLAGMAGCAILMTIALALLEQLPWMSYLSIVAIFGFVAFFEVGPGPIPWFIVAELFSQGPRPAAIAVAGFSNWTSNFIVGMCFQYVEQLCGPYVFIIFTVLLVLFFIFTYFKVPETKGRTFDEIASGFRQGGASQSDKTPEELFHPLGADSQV
row,SMILES,inhibition
1,CCCC(CNCc1cccc(C)c1)CNc1cc(=O)c2ccccc2[nH]1 (stereo not given),10.9%
2,CCC(Cc1cnc2nc(N)nc(N)c2n1)c1ccc(C(=O)N[C@@H](CCC(=O)O)C(=O)O)cc1 (stereo not given in full),11.9%
3,Cc1cccc2c(C(=O)NC3CCN(Cc4ccccc4)CC3)cc(-c3cccnc3)nc12,1.6%
4,O=C(NC1CC1)c1cnc(N2CCC(Oc3ccc(Cl)cc3)CC2)c(Cl)c1,5.36%
5,COc1cc(N(C)Cc2cnc3nc(N)nc(N)c3n2)cc(OC)c1OC,4.09%
6,Cc1cccc2nc(-c3ccc(-c4cccc(NC(=O)c5cncn5C)c4)cc3)[nH]c12,5.73%
7,Nc1nccc2ccc(-c3ccncc3)cc12,5.87%
8,Cc1nn(-c2ccccc2)c2sc(C(=O)N(CCCN(C)C)c3nc(-c4ccccc4)cs3)cc12,1.15%
9,CC(C)CCN1CCCN(Cc2ccc(C(=O)NCc3ccc(Cl)cc3)cc2)CC1,2.09%
10,CC(C)COc1ccc(C(O)C(CN2CCCCC2)c2ccccc2)cc1 (stereo not given),5.44%
11,CS(=O)(=O)NCCCNCc1ccc(-c2ccc(-c3nc4cc(C(F)(F)F)ccc4[nH]3)s2)cc1,1.6%
12,Cc1cccc2nc(-c3cccc(-c4cccc(CNC(C)C)c4)c3)[nH]c12,-0.63%
13,Cc1cc(NCC2CCN(CC3CCCCC3)C2)nc(Nc2ccc(Cl)cc2)n1 (stereo not given),7.03%
14,c1ccc(CNCc2cccc(-c3cccc(-c4nc5ccccc5[nH]4)c3)c2)cc1,4.44%
15,CN1CCN(c2ccc3nccc(CCN4CCC(NCc5ccc6c(n5)NC(=O)CO6)CC4)c3n2)CC1,-0.03%
16,Cc1cc(=O)c(-c2ccc(Oc3cccc(OC(F)(F)F)c3)cc2)c(C)[nH]1,1.89%
17,C=CCOC1OC(COC(c2ccccc2)(c2ccccc2)c2ccccc2)C(OC(C)=O)C(OC(C)=O)C1NC(C)=O (stereo not given),1.33%
18,CCC(CC)n1c(COC)cc2c3c(N)nc(N)nc3ccc21,33.6%
19,CC(C)N1CCC(NC(=O)N2CCCN(c3ncnc4cc(-c5ccc(Cl)cc5)sc34)CC2)CC1,-0.49%
20,CCN(CC)c1ccc2nc(N)nc(N)c2c1,8.53%

row,SMILES,inhibition
1,CCCCCCN1CCCN(Cc2ccc(C(=O)Nc3ccc(C)c(F)c3)cc2)CC1,11.8%
2,COc1cc2c(cc1OC)C(C(=O)Nc1ccc(C(F)(F)F)cc1)C(c1cccs1)N(C)C2=O (stereo not given),2.92%
3,Cn1cccc1C(=O)C(=O)Nc1cccc(-c2ccc(-c3nc4cc(C(F)(F)F)ccc4[nH]3)cc2)c1,4%
4,Cc1cccc2nc(-c3ccc(-c4cccc(CNCc5ccc(S(C)(=O)=O)cc5)c4)s3)[nH]c12,12.5%
5,CN(CCN)Cc1cccc(-c2ccc(-c3nc4cc(C(F)(F)F)ccc4[nH]3)s2)c1,10.8%
6,COc1ccccc1C1CCN(C2CCC(NC(=O)c3cc4ccccc4[nH]3)CC2)CC1 (stereo not given),-0.02%
7,CCCCCCCN1CC[C@@H](CCCc2ccnc3ccc(OCCCCN/C(N)=N/O)cc23)[C@@H](CC)C1,4.19%
8,CO/C(=C\C=C\c1cc2cc(Cl)c(Cl)cc2[nH]1)C(=O)NC1CCN(CCCc2ccccc2)CC1,0.89%
9,COc1ccc(CNc2nccc3ccc(-c4ccc5nccn5c4)cc23)cc1,1.79%
10,Cc1ccc(NC(=O)c2ccc(C(=O)NC3CCN(CC4CCCCC4)CC3)cc2)cc1,2.26%
11,COCCNC(=O)c1ccc(OC2CCN(CC(C)=Cc3ccccc3)CC2)c(Cl)c1,2.65%
12,COc1cccc(NC(=O)c2ccc(NCCCN3CCC(C)CC3)c([N+](=O)[O-])c2)c1,76.1%
13,Cc1csc2nc(-c3ccccn3)nc(Nc3ccncn3)c12,1.73%
14,Cc1n[nH]c2ccc(-c3ccc4nccc(N5CCC(N)CC5)c4c3)cc12,-2.13%
15,CS(=O)(=O)c1ccc(-c2cnc(N)c(-c3ccc(O)cc3)c2)cc1,2.19%
16,COc1cccc(CN2CCC(C(=O)Nc3ccc(-c4nc5ccccc5[nH]4)cc3)CC2)c1,23.8%
17,C(=N\Nc1nccc2sc(-c3ccccc3)cc12)/c1cccnc1,4.32%
18,FC(F)(F)c1cccc(CNCC2CCN(Cc3ccc4c(c3)OCO4)CC2)c1,9.53%
19,CCC[C@@H]([C@@H](CC1CCCCC1)C(=O)N[C@H](C(=O)Nc1nccc(N)n1)C(C)(C)C)N(O)C=O,3.28%
20,OC(CNc1ccnc(Nc2cccc(OCCCN3CCOCC3)c2)n1)c1ccccc1 (stereo not given),0.76%
